ST2 inh – inhibitors of human ST2 (IL1RL1) binding to IL-33; Q01638; AID 1259354; AlphaLISA ST2-Fc/biotin-IL-33 interaction, 1 h; 2.3% of 78,000 active; inhibition, % for hits at 17 µM; in the data active = inhibition above about 30%
Starred values were filed as active, the others as inactive; i = inactive; ! = not confirmed by another sample. Shown is part of a subset that was picked to be rich in hits.

SMILES | ST2 inh
CCOC(=O)C1(Cc2ccccc2Cl)CCN(C(=O)C#Cc2ccccc2)CC1 | i
N#CC(c1ccccc1)C(C#N)c1ccccc1 (centres undefined) | i
O=C(c1ccccc1F)N1CCN(c2ccc([N+](=O)[O-])c3cccnc23)CC1 | 35.0%*
C1Cc2[nH]nc(CNC3CSCCSC3)c2C1 | i
COc1ccc(C2=NN(CN3C(=O)C(=O)c4ccccc43)C(c3cccc([N+](=O)[O-])c3)C2)cc1 (centres undefined) | 39.0%*
CC(C)(C)NS(=O)(=O)c1ccc(C(C)(C)C)cc1 | i
CNc1ccccc1C(=O)Nc1cccc(NC(=O)Cc2ccccc2)c1 | i
COc1ccc(-c2c(C#N)c(N)nc(OC)c2C#N)c(OC)c1 | i
COc1ccccc1N1CCN(c2ncnc3sc(C(=O)O)c(C)c23)CC1 | 40.0%*!
CCOc1ccc(NC(=O)c2ccccc2Br)c([N+](=O)[O-])c1 | 36.0%*
C=CCc1cccc(C)c1OCCN1CCOCC1 | i
COc1ccccc1C1C(=C(O)c2ccc(Cl)cc2)C(=O)C(=O)N1c1ccccc1 (centres undefined) | i
Cc1ccc2c(c1)c1c(n2CCN2C(=O)c3ccccc3C2=O)C(=O)CCC1 | i
Cc1cccc(C2=N/C(=C\c3cccc(C(F)(F)F)c3)C(=O)O2)c1 | 32.0%*
Cc1cc(C)c(-n2cccn2)c(CN2CCN(C)C3(CCN(C)CC3)C2)c1 | i
CC1CCCCC1NS(=O)(=O)c1cc(Br)cc2c1N(C(=O)C1CC1)CC2 (centres undefined) | i
Cc1cc(C)cc(N(C(=O)c2ccc(C)c(C)c2)C2C=CS(=O)(=O)C2)c1 (centres undefined) | i
CC(=O)Oc1ccc(-c2nc3ccc(Cl)cc3c(=O)o2)cc1 | i
CCC(=O)N1N=C(C)CC1(O)c1cccnc1 (centres undefined) | i
O=C1c2ccc(Br)cc2C(=O)N1c1ccccc1O | i
O=C(Nc1ccc2c(c1)CN(C(=O)Cn1cncn1)CC2)C1CCCO1 (centres undefined) | i
CC(=O)N1/C(=C/c2ccncc2)C(=O)c2ccccc21 | 39.0%*
CCO/C=C1\c2cc([N+](=O)[O-])ccc2-c2c1cc([N+](=O)[O-])cc2[N+](=O)[O-] | 54.0%*
O=C(CN1C(=O)/C(=C\c2cccc(Cl)c2)Sc2ccccc21)N1CCCCC1 | 33.0%*
COc1ccc2cc3cc(C(=O)NC(C)C)oc3nc2c1 | i
SMILES | ST2 inh
CCN1CCN(Cc2ccc(N(CC)CC)cc2)CC1 | 58.0%*
Cc1nc2cc(CCO)ccc2s1 | i
CC(C)(C)c1ccc(O)c(CN2CCOC3(CNCCOC3)C2)c1 (centres undefined) | i
COC(=O)C1=C(C)N=C2SCCC(=O)N2C1c1cccc(OC(C)=O)c1 (centres undefined) | i
O=C(O)c1ccc2c(c1)C(=O)/C(=C\c1ccc([N+](=O)[O-])o1)C2=O | 91.0%*
COc1ccc(/C=C2/SC(=Nc3ccc(S(N)(=O)=O)cc3)NC2=O)cc1 | 37.0%*
O=C(Nc1ccc2c(c1)OCO2)C1CCN(C(=O)c2ccc(F)cc2)CC1 | i
CC(=O)c1ccc(N=Cc2c(C)[nH]n(-c3ccccc3)c2=O)cc1 | i
COc1ccccc1N=c1oc2ccccc2cc1C(=O)Nc1ccccc1 | 41.0%*
O=C(CC1Sc2ccccc2NC1=O)Nc1ccccc1F (centres undefined) | i
COc1cccc(-c2cc3c(n(Cc4ccccn4)c2=O)CCN(C(=O)c2cc(C)nn2C)C3)c1 | i
Cc1c(O)ccc2c(=O)c(Oc3ccccc3)coc12 | i
CN(C)c1ccc(/C=C2\N=C(c3cccc([N+](=O)[O-])c3)OC2=O)cc1 | i
O=C(c1ccco1)N1CCN(C(=O)c2cccn3c(=O)c4c5c(sc4nc23)CCCC5)CC1 | i
CCCCc1nc(Cl)c(CN2CCN3C(=O)CNC(=O)C3C2)[nH]1 (centres undefined) | i
CC(C)OCCCNC(=O)C1C2C=CC3(CN(Cc4ccccc4Cl)C(=O)C13)O2 (centres undefined) | i
O=C([C@@H]1C[C@@H](O)CN1)N1CCC(Cc2nncn2-c2ccccc2)CC1 | i
Cc1cc(Nc2ccccc2)nc(Nc2ccc(NC(=O)C3CCCCC3)cc2)n1 | i
CC(C)N1C(=O)CO[C@H]2CN(C(=O)c3ccno3)C[C@H]21 | i
O=C(O)CCN(CCC(=O)O)c1nnc(-c2ccccc2)o1 | i
Nc1ccc(-c2nc3ccc(-c4nc5ccc(N)cc5[nH]4)cc3[nH]2)cc1 | 35.0%*!
CCOC(=O)c1ccc2[nH]cc(C(=O)c3ccc(C)cc3)c(=O)c2c1 | i
CSc1c(CC(=O)NCCc2ccccc2)n(C)c2ccc(C)cc12 | i
Nc1nc(NCC2CCOCC2)cc(N2CCOCC2)n1 | i
O=C(Nc1ccc(Br)cc1)C1CCN(S(=O)(=O)c2cccs2)CC1 | i
Cc1ccc(C(=O)c2c[nH]c3ccc(Br)cc3c2=O)cc1 | 33.0%*
COc1ccc(Nc2nc(-c3cccc([N+](=O)[O-])c3)cs2)cc1 | 38.0%*

Screens as filed in PubChem BioAssay.
